Rows were chosen to be rich in hits. Some 12% of all compounds tested hit in one or more screens of this group.
AMA1-RON2 inh: qHTS for Inhibitors of AMA1-RON; Towards Development of Antimalarial Drug Lead: Primary Screen; Potency, µM (doses to about 58.2 µM), for inactives: top-dose activity change, negative = inhibition, usual class: inhibitors; AlphaScreen AMA1-biotinylated RON2 peptide binding; actives 0.2% (n = 360,000);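 also: potency is read from the fitted curve at half-maximal effect; 0% = vehicle wells and -100% = peptide control; nearly all actives have a fitted effect of over 45% in size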
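AMA1 (3D7) with his tag at 25 nM final met compounds first, then biotinylated RON2 peptide at 25 nM; detection used donor plus acceptor beads, 10 µg/mL apiece, read by AlphaScreen after 30 min at room temperature.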
HCV inh: qHTS Assay for Inhibitors of Hepatitis C Virus (HCV); Huh7.5.1 HCVcc-Cre infection, luciferase reporter, 44 h; Potency, µM (highest dose often 41.8 µM), for the others: at the highest dose activity change, negative = inhibition, actives largely listed as inhibitors; actives 3.4% (n = 340,000); AID 651820, 2012; also: potency is read from the fitted curve at half-maximal effect; % is scaled to controls: 0 for no effect and ±100 for the full control effect
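Infectious HCV cell culture screen: compound-treated cells (1,000/well, pre-plated 4 h) are infected with HCVcc-Cre at roughly 0.5 moi and grown 44 h. Infection is quantified by luciferase signal after 15 min substrate incubation at room temperature.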
Pf growth 96h: Primary qHTS for delayed death inhibitors of the malarial parasite plastid, 96 hour incubation | actives 6.9% (n = 320,000) | P. falciparum luciferase reporter growth, 96 h | AID 504834, 2011 | Potency, µM (top dose mostly 28.7 µM), for the others: top-dose activity change, negative = inhibition, usual class: inhibitors; also: potency is read from the fitted curve at half-maximal effect; % is scaled to controls: 0 for no effect and ±100 for the full control effect
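Two-generation exposure (96 h) targets delayed-death phenotype. Reporter parasites carrying integrated firefly luciferase, in red cells at 2% hematocrit and 0.05% parasitemia final, kept at 37 C, 5% CO2; luminescence loss indicates inhibition.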
SARS PLpro yeast: qHTS of Yeast-based Assay for SARS-CoV PLP; Potency, µM (top dose mostly 32.9 µM), without a hit: at the highest dose activity, positive = growth rescue, actives largely listed as activators; actives 0.19% (n = 330,000); AID 485353, 2010; S. cerevisiae expressing SARS-CoV PLpro, growth rescue; calls by dose curve; also: potency is read from the fitted curve at half-maximal effect; 0% is about no effect; nearly all actives have a fitted effect of over 55% in size
Pf growth 48h: Primary qHTS for delayed death inhibitors of the malarial parasite plastid, 48 hour incubation; P. falciparum luciferase growth in erythrocytes, 48 h; Potency, µM (titrated, usually from 28.7 µM), for the others: at the top dose activity change, negative = inhibition, hits mostly inhibitors; actives 5.9% (n = 310,000); AID 504832, 2011; also: potency is read from the fitted curve at half-maximal effect; % is scaled to controls: 0 for no effect and ±100 for the full control effect
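Luciferase-expressing parasites in RBCs, 2% Hct / 0.1% parasitemia final; RPMI 1640 + 0.5% Albumax; 37 C, 5% CO2, one generation; luminescence read-out, lower signal = inhibition.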
NS1 function inh: qHTS Assay for Inhibitors of Influenza NS1 Protein Function; Potency, µM (top dose mostly 46.1 µM), inactives show at the highest dose activity, positive = more growth; actives 0.4% (n = 270,000); calls by dose curve; also: potency is read from the fitted curve at half-maximal effect; actives are rising curves; nearly all actives have a fitted effect of over 50% in size
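A cell-based growth assay was used: compounds that relieve NS1-induced slow growth of budding yeast raise OD600. Assay medium was yeast nitrogen base with ammonium sulphate and -URA supplement, pH 6.0, with 2% galactose.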
NS1 inh valid: Assay for Inhibitors of Influenza NS1 Protein Function: Hit Validation; shares compounds with NS1 function inh; influenza NS1 function cell assay, 15-point titration; activity change, negative = inhibition, % at 32.9 µM; 1,400 tested, under 10 active; AID 492980, 2010; calls by dose curve; also: 0% is about no effect
Flu PR8 replic: Assay for Inhibitors of Influenza NS1 Protein Function: Influenza virus replication assay in MDCK cells infected with virus A/PR/8/34. shares compounds with NS1 function inh. MDCK infected influenza A/PR/8/34, virus titer TCID50; active compounds read low. virus titer (log TCID50), log10 TCID50 at 5 µM. actives 30% (n = 95). AID 504647, 2011; call rule not given here
An asterisk follows results filed as active; i = inactive; ? = inconclusive; nt = no result shown; [ ] = dose if it differs, or a comment. Unless noted, calls follow the shape of the dose curve; as a rule, active = well fitted curve in the direction sought with a large enough effect; inconclusive = small, poorly fitted or top-dose-only effect, or another doubt; inactive = no such curve, though single readings can be large; an effect the other way counts as inactive or inconclusive.

SMILES	AMA1-RON2 inh	HCV inh	Pf growth 96h	SARS PLpro yeast	Pf growth 48h	NS1 function inh	NS1 inh valid	others
Cc1cc2cc(CN3C(=O)c4ccccc4C3=O)ccc2n1C	-20%	-14%	?	9%	-2%	?	-15
Cc1nc2nc(CSc3nnc(C)s3)cc(=O)n2[nH]1	-7%	11%	44%[5.75 µM]	1%	32%	7.9µM*	3
CC(C)c1ccc(-c2nnc(SCC(=O)NC3CC3)n2C)cc1	4%	14%	0%	6%	55%	12%	nt
C/C(=N\Nc1ccccc1)c1c(O)n(Cc2ccccc2)c(=O)[nH]c1=O	-8%	-14%	-17%	-1%	-27%	10µM*	-13
Cc1c(-c2ccccc2)[n+](=O)c2c(n1[O-])CCCC2	-5%	4%	82%	0%	73%	-1%	nt
Cc1ccc(S(=O)(=O)N2CCC(=O)N(C(COCc3ccc(Cl)cc3Cl)Cc3ccccc3)CC2)cc1 (stereo unspecified)	-1%	0%[8.37 µM]	?	1%	?	?	-4	Flu PR8 replic=7.5*
O=C(CSCc1ccc(Cl)cc1)Nc1ccc(S(=O)(=O)N2CCOCC2)cc1	-12%	1%	?	14%	-3%	-1%	nt
C/C(=N\NC(=S)Nc1ccc(C)c(C)c1)c1ccc(N2CCOCC2)cc1	0%	?	3.7µM*	-22%	12µM*	7.9µM*	?
C=CCNC(=O)/C(C#N)=C/c1cn(-c2ccccc2)nc1-c1ccc(OC)c([N+](=O)[O-])c1	17%	1%	?	23%	?	?	30
Cc1cc(OCC(=O)N[C@@H](CSCc2ccccc2)C(=O)O)c2c(C)c(C)c(=O)oc2c1	-5%	7%	10µM*	0%	?	13µM*	?
O=C(c1ccc2c(=O)n(CC3CCCO3)c(=S)[nH]c2c1)N1CCN(c2ccccc2)CC1 (stereo unspecified)	27%	2%	38%	-3%	13%	?	0
CCCNS(=O)(=O)c1cc2c3c(c1)C(C)C(=O)N3CCC2 (stereo unspecified)	3%	-2%	32%	-2%	5%	8%	nt
CCOC(=O)C1CCN(S(=O)(=O)c2ccc3c(c2)NC(=O)C(C)S3)CC1 (stereo unspecified)	0%	?	67%	-4%	?	6%	nt
CC(C)n1c(NCc2nc3ccccc3n2C)nc2ccccc21	32%	8%	nt	-8%	?	-2%	nt
Cc1cc(C)c(S(=O)(=O)N(CC(=O)O)CC(=O)O)c(C)c1	-4%	4%	nt	1%	18%	3%	nt
CN(c1ccc(F)cc1)S(=O)(=O)c1ccc(Cl)c(C(=O)NC2(C)CCS(=O)(=O)C2)c1 (stereo unspecified)	-2%	-18%	?	4%	-9%	nt	nt
Cc1cnc(NC(=O)CN(C)S(=O)(=O)c2ccc(Cl)cc2)s1	18%	-7%	?	-10%	25%	7.9µM*	5
COCc1cc(CN2CCCC2)c(O)c2ncccc12	9.5µM*	2.8µM*	?	0%	2.9µM*	0.71µM*	?
COc1ccc(C2CC(c3ccccc3)=NN2C(=O)COC(=O)c2cc(S(=O)(=O)N3CCOCC3)ccc2Cl)cc1 (stereo unspecified)	-9%	-1%	?	-13%	?	10µM*	2
COc1ccc(N2CCN(C(CNC(=O)C(=O)NC3CC3)c3ccco3)CC2)cc1 (stereo unspecified)	2%	26%	23%	1%	19%	nt	nt
COc1cccc(C(=O)NNC(=S)NC2CCCCC2)c1	20%	3%	?	3%	184%	0%	nt
O=C(NNc1nc(-c2ccc(Cl)cc2)cs1)c1ccco1	54%	-23%	?	-30%	12µM*	3.2µM*	-6
COCCN(CC1CCCN(C2Cc3ccccc3C2)C1)C(=O)c1ccc(C(C)=O)cc1 (stereo unspecified)	7%	6%	49%	-7%	?	-2%	nt
CCOc1ccc(S(=O)(=O)c2c(C(=O)c3ccc(C)cc3)cnc3cc4c(cc23)OCCO4)cc1	-2%	-13%	?	-2%	?	14µM*	-14
Cc1cc(OCC(=O)Nc2ccccc2N2CCCC2)ccc1C(C)C	?	?	?	-8%	?	nt	nt
SMILES	AMA1-RON2 inh	HCV inh	Pf growth 96h	SARS PLpro yeast	Pf growth 48h	NS1 function inh	NS1 inh valid	others
NC(=O)C1CCN(C(=O)C23CC4CC(CC(C4)C2)C3)CC1	-8%	8%	?	1%	41%	?	-9
COc1ccc(S(=O)(=O)N(CC(=O)N/N=C/c2cccs2)c2ccc(C)cc2)cc1OC	-9%	?	nt	-1%	-10%	?	nt
Cc1cc(C)cc(N(CC(=O)NC(C)(C)C)C(=O)CNC(=O)c2cccs2)c1	-13%	2%	i	0%	?	1%	nt
CCOC(=O)C1=C(C)Nc2nc(SCC)[nH]c(=O)c2C1c1ccncc1 (stereo unspecified)	19%	?	-62%	9%	?	?	-15
Cc1occc1-c1nnc(SCC(=O)c2c(N)n(Cc3ccccc3)c(=O)n(C)c2=O)n1C	-12%	5%	183%	12%	?	10µM*	18
CCN1C(=O)[C@H]2[C@@H](c3ccc(-c4ccc(Cl)c(Cl)c4)cc3)N3CCCC[C@@]3(C(=O)OC)[C@H]2C1=O	5%	-2%	107%	-1%	?	nt	nt
COc1ccccc1C(=O)NCCn1cc(SCC(=O)Nc2nnc(C)s2)c2ccccc21	-25%	-11%	?	5%	?	13µM*	11
CCOc1ccc(C2=Nc3ccccc3C(c3ccc(N4CCOCC4)cc3)=NN2)cc1	-1%	?	?	-9%	?	?	19	Flu PR8 replic=7.5*
Cc1ccc(Nc2nc(C)cc(C)c2C#N)c(C)c1	6%	nt	nt	nt	nt	nt	nt
CCOC(=O)c1cc(OC(=O)c2cccnc2)n(-c2ccccc2)n1	nt	-4%	31%	10%	-20%	2µM*	?
Cc1cc(NC(=O)CSc2nnc(-c3cccs3)n2N)no1	9%	20%	0%	9%	-29%	?	-7
O=C(CCCCn1c(=O)c2ccccc2n(Cc2ccccc2F)c1=O)NC1CCN(Cc2ccccc2)CC1	-7%	-26%	-42%	2%	?	nt	nt
O=C(CSc1ccc(F)cc1)Nc1ccc2c(c1)C(=O)NC2=O	5%	12%	80%	5%	24%	1.6µM*	-9
